# Pf Dd2 growth: blocks in vitro growth of P. falciparum Dd2; 4.3% of 120,000 active; AID 1347417; P. falciparum Dd2 growth, SYBR Green, 72 h; Potency, µM (doses to about 28.9 µM), inactives show at the highest dose activity, negative = inhibition, hits mostly inhibitors; active = well fitted inhibition curve with a large enough effect;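 also: plate controls were DMSO vehicle for no effect and reference drug for full effect; nearly all actives have a fitted effect of over 65% in size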
#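 Readout: SYBR Green fluorescence, 485 nm excitation, 535 nm emission, after ~16 h lysis at 37C. Before that, Dd2-infected red cells (2.5% hematocrit) grew 72 h with compound, 29 uM top final concentration.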
# * hit, by the source's call; i = inactive; ! = not confirmed by another sample; [ ] = another dose, or the depositor's remark. Shown is part of a subset that was picked to be rich in hits. Potency is read from the fitted curve at half-maximal effect.
SMILES,Pf Dd2 growth
O=C(NCc1nnc2n1C(C(=O)N1CCN(c3ncccn3)CC1)CC2)c1ccc(Cl)cc1Cl (configuration not stated),i
Cc1ccc(S(=O)(=O)Nc2cc3c(cc2C)n(C)c(=O)c(=O)n3C)cc1,i
O=C(c1ccc(F)cc1Cl)N1C[C@@H](CO)[C@H](c2ccncc2)C1,-6%
COc1ccc(NC(=O)c2cc3c(=O)n(Cc4cccnc4)ccc3nc2C)cc1OC,i
Oc1ccc(-c2nc(C3CC3)nc3c2CCN(Cc2ccccc2)CC3)cc1,-8%
FC(F)(F)Oc1ccc2c(c1)NC(c1ccncc1)=NC(c1cccs1)=N2,-26%
Cc1cc(C)n2c(C(=O)N[C@@H]3COCC[C@@H]3OCc3ccccc3)nnc2n1,-6%
CC1(C(=O)Nc2cccc(Br)c2)Cc2ccccc2C(=O)O1 (configuration not stated),i
O=C(COc1ccccc1)NCc1ccc2c(c1)CCN2C(=O)c1ccc(Cl)cc1,62%
CC1=C[C@@H](CNCc2ccc(C#N)cc2)[C@H](C(C)C)C[C@H]1Cc1nnc(-c2cccnc2)o1,-19%
CC(=O)N1CC[C@H](c2nc3ccc(F)cc3[nH]2)C1,-6%[44.1 µM]
O=C(Nc1ccc2nc(SCCOc3ccccc3)sc2c1)c1ccccc1F,2%
Cc1[nH]c2ccccc2c1C1(O)C(=O)N(Cc2ccc(Cl)cc2)c2ccccc21 (configuration not stated),i[5.79 µM]
CCOC(=O)C(C)N1CCOc2c(O)cc(-c3cccc(Cl)c3)cc2C1 (configuration not stated),11µM*
Cc1ccc(Cn2c(SCc3ccc(C(=O)NCCc4ccccc4)cc3)nc3ccncc32)cc1,6.3µM*
COC(=O)N1CCC2(C1)C(=O)N(CCc1ccccc1)c1ccccc12 (configuration not stated),13µM*!
CCOc1ccccc1NC(=O)N1CCC(Cc2noc(C3CCOCC3)n2)C1 (configuration not stated),7.9µM*
O=[S+]1([O-])NCC2(CCCN(Cc3ccc(F)cc3)C2)Nc2ccccc21 (configuration not stated),i
CO[C@H]1[C@H](NC(=O)c2cc(C)nn2C)c2ccccc2C12CCNCC2,-3%
CCOc1ccc(-c2c(C)nn3c(C)c(C(=O)Nc4cccc(Cl)c4C)cnc23)cc1OCC,i
CC(C)CCNC(=O)c1ccc(CN2C(=O)NC3(CCS(=O)(=O)CC3)C2=O)cc1,i
CN1CCC(C(=O)N2CCC3(CC2)CN(C(=O)Cc2cccc(Cl)c2)CCO3)CC1,9%
COc1ccc(-c2ccc(NS(=O)(=O)c3cccc(Cl)c3)cc2)nn1,-25%
CC(C)c1ccc(-n2cc(CN3CCCC(O)(CN(C)C)C3)cn2)cc1 (configuration not stated),6.3µM*
COc1cccc(-c2cc(C3CCN(C(=O)Nc4ccccc4OC)CC3)[nH]n2)c1,-19%
SMILES,Pf Dd2 growth
O=C(NCc1ccc2c(c1)CCN2C(=O)c1ccc(Cl)cc1)c1ccco1,35%
CCCCc1nn(CC(=O)N2CCCC2c2nc(C3CC3)no2)c(=O)n1CC (configuration not stated),-6%
O=C(c1ccc2c(c1)CC(=O)N2Cc1ccccc1)N1CCN(C2CCCCC2)CC1,1.4µM*
Cn1nccc1C(=O)N1CC[C@H]2C(=O)NCCCCCCN(Cc3ccncc3)[C@@H]2C1,-12%
COCCNC(=O)C[C@@H]1C[C@H]2O[C@H](CNC3CCC(F)(F)CC3)[C@@H](O)[C@H]2O1,30%[44.1 µM]
O=C(NCc1ccccc1)c1ccccc1OC1CN(Cc2ccsc2)C1,4µM*
CC[C@@]1(C(=O)O)C[C@H](C(=O)N2CCN(C)CC2)[C@H](c2ccc(OC)cc2)N1C,-9%
COc1cccc(-c2cc3c(=O)n(CCNC(=O)c4ccc(C)cc4)ccn3n2)c1,i
COc1ccc(Cl)cc1C(=O)Nc1ccc(-c2nnc3n2CCCCC3)cc1,4%
Cc1ccccc1CN1CC[C@H](c2nc3ncccc3[nH]2)C1,32µM*
Cc1cc(C)n(Cc2ccc(C(=O)N3CCC(N4C[C@H](O)C[C@H]4C(=O)NC4CCCCC4)CC3)o2)n1,5µM*
COCCN1C(=O)c2ccccc2C(C(=O)Nc2nc3ccccc3[nH]2)C12CCCCC2 (configuration not stated),1.8µM*
CNC(=O)N1CCC(C2CCN(C(=O)c3cnccn3)C2)CC1 (configuration not stated),16%
COC(=O)CNC(=O)c1nc(-c2cccc(C(F)(F)F)c2)c2cnccn12,16%
N#Cc1ccc(CN2CCCOCCNC(=O)CC2)cc1,-8%
Cc1cc2[nH]c(=O)c(=O)[nH]c2cc1S(=O)(=O)N1CCN(c2ccccc2F)CC1,9%
COc1ccc(-c2cc3ccc(O)c(CN4CCCC4)c3oc2=O)cc1OC,4µM*
c1ccc2ncc(CN3CC[C@H](c4nc5ccccc5[nH]4)C3)cc2c1,11µM*
Cc1ccc(C)c(Nc2nn3c(=O)c4ccc(C(=O)NCc5ccccc5)cc4nc3s2)c1,-11%
Cc1ccc(C(=O)NC2CCN(c3cnn(CC4CC4)c(=O)c3)CC2)cc1C,i
CC1=C[C@@H](CN2CCC(C(N)=O)CC2)[C@H](C(C)C)C[C@H]1Cc1nnc(C(C)(C)C)o1,i
Cc1nc(C)c(C(=O)N2CC(c3nnc(-c4ccncc4)o3)C3(CCOCC3)C2)s1 (configuration not stated),-12%
COc1ccc(NC2CN(C(=O)OC(C)(C)C)C2)cc1,-11%[44.1 µM]
Cc1cccc(C)c1NC(=O)c1ccc2c(c1)nnn2C1CCCC1,10%
Cc1ccc(C(=O)CC2(O)C(=O)N(Cc3ccccc3)c3ccc(Br)cc32)cc1 (configuration not stated),10µM*
SMILES,Pf Dd2 growth
CNC(=O)c1c(NC(=O)c2ccc(S(=O)(=O)N3CCC(C)CC3)cc2)sc2c1CCC2,0%
Cc1nn(C(=O)c2ccccc2F)c(C)c1S(=O)(=O)N1CCCCCC1,i
Cc1ccc(-c2c3c(=O)n(C)c(=O)n(C)c3c3c(-c4cccc(C)c4)nc4ccccc4n23)cc1,i
COc1ccc(CNC(=O)CCCn2nc(C)c3c(C)n(-c4ccc(C)cc4)nc3c2=O)cc1OC,21%
Cc1cc(Cl)ccc1S(=O)(=O)N1C[C@H](F)C[C@@H]1C(=O)N1CCOCC1,18%
O=C(CC1CCCC1)N1CCC(Cc2nncn2Cc2ccccc2)C1 (configuration not stated),-16%
COC[C@@H]1[C@H](NC(=O)c2ccc(Cn3nnnc3C)cc2)[C@@H]2CCO[C@H]12,0%
O=C1NC(=NC2CCCCC2)C2(CCN(Cc3ccccc3)C2)N1c1cc(F)cc(F)c1 (configuration not stated),1.8µM*
Cc1ccc(-c2nnc([C@H]3CCN(Cc4ccc(CO)o4)C3)o2)cc1,i
